Bioassay records (PubChem BioAssay)
A549 tox = kills or reduces viability of A549 cells in Nrf2 counter-screen. A549 ARE-Fluc cells, CellTiter-Fluor viability, 18-24 h. Potency, µM (highest dose often 46 µM), without a hit: at the top dose activity change, negative = cytotoxicity, most hits filed as inhibitors. 390,000 tested, 0.16% active. AID 504648; also: potency is read from the fitted curve at half-maximal effect
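A549 ARE-Fluc cells in 5% FBS OPTI-MEM, 5000 cells/well, rested 2 h then exposed to compounds in concentration-response for 18-24 h at 37 °C. Viability by CellTiter-Fluor fluorescence (Ex 405/Em 525) after 30 min; luciferase luminescence (BugLite, 15 min, RT) read afterwards.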
Nrf2 inh = blocks Nrf2 signaling; A549 ARE-Fluc reporter, luciferase luminescence, 18-24 h; Potency, µM (doses to about 46 µM), without a hit: top-dose activity change, negative = inhibition, actives largely listed as inhibitors; 360,000 tested, 2.1% active; also: potency is read from the fitted curve at half-maximal effect; nearly all actives have a fitted effect of over 60% in size
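Nrf2 activity is the BugLite luminescence, read 15 min after reagent at room temperature, following CellTiter-Fluor cytotoxicity readout (30 min, 37C). Compound titrations were applied for 18-24 h to 5000 A549 ARE_Fluc cells/well in 5% FBS OPTI-MEM.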
KB-V1 MDR tox = KB-V1 MDR subline cytotoxicity; KB-V1 MDR cells viability, CellTiter-Glo, 72 h; Potency, µM (doses to about 46.1 µM), usual class: cytotoxic; 400,000 tested, 3.4% active; AID 1347076; also: potency is read from the fitted curve at half-maximal effect; nearly all actives have a fitted effect of over 60% in size
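Readout: CellTiter-Glo luminescence, 10 min after addition. Cells: KB-V1 MDR subline, 72 h at 37 degrees C with compound. Analysis: corrected, normalized data fitted to concentration-effect curves.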
Giardia kill = kills Giardia lamblia | 340,000 tested, 0.15% active | activity change, % at 7.66 µM, hits read low | AID 540267 | Giardia lamblia trophozoite viability; in the data active = activity change below about -80%; inconclusive = between about -30% and that limit;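 also: parasites exposed to compound for two days anaerobically before the ATP read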
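Trophozoites 100 cells/well + cpd; 48 hrs, 37 deg C, anaerobic. ATPLite 1-Step added, 15-30 min RT, luminescence read (ATP-based viability).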
PI4K2A block = blocks human PI4K2A kinase activity | purified PI4K2A, ADP-Glo luminescence, 1 h; hits give low values | 420,000 tested, 0.13% active | activity change, negative = inhibition, % at 76.9 µM | Q9BTU6; in the data active = activity change below about -50%; inconclusive = mostly about -30% to -49%;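 also: -100% = wells without enzyme as full effect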
Target sequence (Q9BTU6 whole entry, looked up): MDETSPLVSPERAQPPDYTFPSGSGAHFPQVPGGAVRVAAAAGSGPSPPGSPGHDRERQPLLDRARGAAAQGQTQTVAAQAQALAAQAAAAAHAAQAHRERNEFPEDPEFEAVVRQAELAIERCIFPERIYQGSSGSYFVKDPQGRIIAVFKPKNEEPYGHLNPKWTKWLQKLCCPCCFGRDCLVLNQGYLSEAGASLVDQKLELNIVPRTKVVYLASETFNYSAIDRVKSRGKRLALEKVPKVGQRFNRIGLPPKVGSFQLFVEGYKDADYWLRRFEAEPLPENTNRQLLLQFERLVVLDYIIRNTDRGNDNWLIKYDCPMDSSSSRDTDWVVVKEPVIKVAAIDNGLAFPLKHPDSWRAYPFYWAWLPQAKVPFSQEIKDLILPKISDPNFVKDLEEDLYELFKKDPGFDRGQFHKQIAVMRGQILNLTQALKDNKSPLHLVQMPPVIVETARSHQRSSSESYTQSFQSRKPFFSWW
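PI4K2A activity was measured by ADP-Glo luminescence: enzyme (4 ug/mL stock) and phosphatidylinositol (1.2 mM stock) in Tris pH 7.5/MgCl2/EGTA/Triton X-100 buffer were reacted with ATP (300 microM stock) for one hour at ambient temperature.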
KB-3-1 tox = KB-3-1 parental cell cytotoxicity | KB-3-1 viability, CellTiter-Glo ATP luminescence, 72 h | Potency, µM (series often up to 46.1 µM), most hits filed as cytotoxic | 400,000 tested, 1.4% active; also: potency is read from the fitted curve at half-maximal effect; nearly all actives have a fitted effect of over 60% in size
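Parental KB-3-1 viability, qHTS format: 72 h compound exposure, 37 °C; CellTiter-Glo; media-only wells and DMSO plates as controls; concentration-effect fits on corrected data.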
An asterisk follows results filed as active; i = inactive; ? = inconclusive; . = no result given. This is a sample that favours compounds with a hit; in the whole collection about 5.7% have one here. Unless noted, calls follow the shape of the dose curve; as a rule, active = well fitted curve in the direction sought with a large enough effect; inconclusive = small, poorly fitted or top-dose-only effect, or another doubt; inactive = no such curve, though single readings can be large; an effect the other way counts as inactive or inconclusive. Unless noted, % is scaled to controls: 0 for no effect and ±100 for the full control effect.

SMILES	A549 tox	Nrf2 inh	KB-V1 MDR tox	Giardia kill	PI4K2A block	KB-3-1 tox
CCCC(=O)NCCCCNC(=O)CCC	-3%	-12%	i	-14	-3	i
CCOCCCN1C(=O)CN(C2CCCCCC2)C(=O)C1c1ccc(OC(C)C)c(OC)c1 (centres undefined)	4%	.	.	.	-9	.
O=S1(=O)c2ccccc2N(Cc2ccccc2F)c2ccccc21	24%	?	i	.	-3	i
Cc1ccc(S(=O)(=O)NNC(=O)c2cc(C)c(C)cc2N)cc1	1%	-12%	16µM*	2	6	i
C[n+]1ccnc2ccccc21	.	.	10µM*	.	.	4.1µM*
Cc1csc(NC(=O)c2cn3ccccc3n2)n1	-9%	?	?	?	-56*	?
COc1cccc(CN(C)C(=O)c2cccc(S(=O)(=O)N3CCN(Cc4ccccc4)CC3)c2)c1OC	-17%	10µM*	?	0	-6	?
COc1ccc(-[n+]2c(C)cc(/C=C3\Sc4ccccc4N3C)cc2C)cc1	9.2µM*	0.23µM*	?	-1	1	?
Cc1ccc(S(=O)(=O)N(CC(=O)Nc2c(C)cccc2C)c2cccc(Cl)c2)cc1	-8%	?	.	.	3	.
COc1c(C=O)c2c(c(OC)c1OC)-c1ccc(OC)c(=O)cc1C(NC(C)=O)CC2 (centres undefined)	-16%	?	?	-5	2	0.0092µM*
COc1cc2c(c(OC)c1OC)-c1ccc(SC)c(=O)cc1C(NC(=O)c1ccccc1)CC2 (centres undefined)	18µM*	?	0.73µM*	-3	4	0.0092µM*
Cc1cc(C)nc(SCC(=O)Nc2sc3c(c2C#N)CCC(C)C3)n1 (centres undefined)	-9%	?	?	-5	0	i
COc1ccccc1-c1cc(NC=O)c2ncc(-c3ccc(S(C)(=O)=O)cc3)n2c1	.	.	16µM*	.	-6	13µM*
CCOc1ccc(S(=O)(=O)N2CCCCC2)cc1NC(=O)Cc1ccsc1	0%	-23%	12µM*	2	6	i
COc1ccc(CCNC(=O)[C@H](C)N2C(=O)N3CCc4c([nH]c5ccccc45)[C@@]3(C)C2=O)cc1	-12%	15µM*	?	-22	-3	?
O=C(NCCN1CCOCC1)c1cc(-c2ccc(Cl)c(Cl)c2)on1	2%	3%	i	-15	3	i
O=C(CN1C(=O)COc2ccc(S(=O)(=O)N3CCCCCC3)cc21)NCCc1ccccc1	-6%	-1%	.	.	-1	.
CCNC(=O)CN(C1CCCCC1)S(=O)(=O)c1ccc(F)cc1	-10%	?	13µM*	-2	-3	i
Cc1ccc(S(=O)(=O)N2CCCCC2CCNC(=O)C(=O)NCc2ccccc2C)cc1 (centres undefined)	-20%	-4%	9.2µM*	3	-1	?
O=C(NCc1ccccc1)C1Cc2c(-c3ccc4c(c3)OCO4)ccnc2O1 (centres undefined)	.	.	1.2µM*	.	-2	0.82µM*
Cc1nc(-c2ccccc2)nc2[nH]c(C(C)C)cc(=O)c12	12%	?	?	2	-4	i
Cc1ccc(C(=O)CCC(=O)Nc2ccc(Cl)c(S(=O)(=O)Nc3cccc(Cl)c3)c2)cc1	-9%	?	16µM*	2	1	i
CC(C)n1c(NCc2nc3ccccc3n2C)nc2ccccc21	6%	10%	i	-10	-13	i
COc1ccc(CCNC(=O)C2CCN(Cc3nc(-c4cccc(Cl)c4)oc3C)CC2)cc1OC	-9%	?	3.3µM*	2	0	?
COC(=O)Nc1ccc(S(=O)(=O)N2CCCCCC2)cc1	-20%	-18%	18µM*	0	-3	i
SMILES	A549 tox	Nrf2 inh	KB-V1 MDR tox	Giardia kill	PI4K2A block	KB-3-1 tox
CC(C)c1ccc(N2C(=O)CSC23C(=O)N(Cc2ccccc2F)c2ccccc23)cc1 (centres undefined)	11%	55%	?	.	3	?
CC(C)CNc1nc2c(c(=O)n(C)c(=O)n2C)n1Cc1cccc(Br)c1	-1%	.	i	-28	5	i
Cc1cccc(N2C(=O)CSC23C(=O)N(Cc2cccc(C(F)(F)F)c2)c2ccccc23)c1 (centres undefined)	-12%	?	i	.	1	?
CN(C)S(=O)(=O)N1CCCC(C(=O)c2ccc(C(F)(F)F)cc2)C1 (centres undefined)	17%	-5%	23µM*	-21	4	i
Cc1c(C(=O)NCc2ccc3c(c2)OCCO3)sc(=O)n1Cc1ccc(C(=O)N(C)C)cc1	.	.	?	.	4	?
O=C(Nc1nccs1)c1ccc(COc2ccc(F)cc2)o1	17%	.	i	6	-4	i
COc1ccccc1/C=C/C1(C(=O)NC2CCCC2)CC(=O)N1c1ccccc1 (centres undefined)	-10%	3%	3.7µM*	11	-4	3.7µM*
CC(C)(C)Nc1nc(C#N)nc(Nc2ccccc2)n1	2%	16%	.	.	.	.
CCc1ccc(NC(=O)C2CCN(S(=O)(=O)c3ccc4c(c3)N(C(C)=O)CCO4)CC2)cc1	1%	23µM*	i	10	0	i
CCCn1c(NCc2ccco2)nc2c1c(=O)n(C)c(=O)n2C	-3%	.	15µM*	-22	-5	?
CCc1ccc(-n2nnc(-c3nc(-c4ccc(C)cc4)no3)c2N)cc1	0%	28%	.	.	-8	.
Cc1cc2ccccc2c[n+]1CC(=O)c1ccc(F)cc1	.	.	i	.	.	i
CCOc1ccc(C(=O)Nc2ccc(C(=O)OCc3cc(=O)n4c(C)csc4n3)cc2)cc1	?	.	.	.	2	.
COc1cccc(N(C)C(=O)[C@@H](C)[C@@H](O)c2ccc(Cl)cc2)c1	.	.	.	.	-1	.
N/C(=N\c1nc2c(c(=O)[nH]1)CCC2)Nc1cccc(Cl)c1	-3%	?	?	-7	-4	?
O=C(COc1ccc(Cl)cc1)N(Cc1ccccc1)c1nc(-c2ccccc2)cs1	-21%	-8%	i	13	-1	i
O=C(CSc1nc2ccccc2[nH]1)NN=Cc1ccccc1C(=O)O	.	.	.	.	-4	.
O=C(CSc1nnc(-c2cccc(Cl)c2)n1Cc1ccco1)c1ccc(F)cc1	.	.	.	.	-6	.
CCSC1=NS(=O)(=O)c2ccccc21	-4%	-7%	?	.	.	i
CCn1c(SCc2nc(CC(=O)Nc3ccccc3OC)no2)nnc1-c1cccs1	-7%	?	5.8µM*	-9	-2	i
C[C@@H]1COc2cc(N3CCSCC3)ccc2S(=O)(=O)N1C	.	.	.	.	-1	.
C[C@@H]1C[C@H]2[C@@H]3CCC4=CC(=O)C=C[C@]4(C)[C@@]3(Cl)[C@@H](O)C[C@]2(C)[C@@]1(OC(=O)c1ccco1)C(=O)CCl	-22%	?	?	11	-2	?
COc1cccc(-c2nnc3n2N=C(c2c(OC)cccc2OC)CS3)c1	-2%	-9%	.	.	.	.
CC(=O)Nc1c(Br)cc2c(c1Br)C(=O)c1ccccc1-2	1%	8%	i	7	1	i
